Data reported in PubChem BioAssay (NCATS).
Inconclusive results are not listed. Active and inactive are the calls of the source. Unless noted, calls follow the shape of the dose curve; as a rule, active = well fitted curve in the direction sought with a large enough effect; inconclusive = small, poorly fitted or top-dose-only effect, or another doubt; inactive = no such curve, though single readings can be large; an effect the other way counts as inactive or inconclusive.

Key:
[1] = AP1 Signaling Pathway (AID 357; active = well fitted curve in either direction with a large enough effect, not every such curve was filed as active;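 also: ME-180 reporter cells stimulated with EGF at its EC50 level; % is scaled to controls: 0 for no effect and ±100 for the full control effect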)
Summary of the method: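 Beta-lactamase reporter under AP-1 response element, ME-180 background. Stimulus: EC50 EGF. Compound exposure 5 h, 37 °C. Detection: CCF4, 2.5 h RT, 460/530 nm. Values: AC50 from titration.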

[2] = biological target: Cytochrome P450 1A2 (Homo sapiens) (UniProt P05177); experiment: p450-cyp1a2 (AID 410; calls by dose curve; also: potency is read from the fitted curve at half-maximal effect;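 as to activity change, negative = inhibition: -100% = full effect of reference inhibitor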)
Summary of the method: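 Human CYP1A2 (20nM) demethylated Luciferin-ME at its Km (100uM) in 100mM KPO4. After 10 min compound preincubation, NADPH regeneration ran the reaction 60 min at room temperature. Luciferin was read by luminescence, normalized to 57 uM furafylline.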

[3] = NFAT Signaling Pathway (AID 444; active = well fitted curve in either direction with a large enough effect, not every such curve was filed as active;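 also: carbachol stimulus at about its EC50 of 1 µM final; % is scaled to controls: 0 for no effect and ±100 for the full control effect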); settings: Jurkat NFAT-bla M1, carbachol, beta-lactamase ratio, 5 h; at 17.2 µM (top of the series) unless noted
Summary of the method: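 Jurkat cells with NFAT-driven β-lactamase reporter and co-expressed M1 receptor, stimulated with carbachol (final 1 uM, ~EC50), compound titration, 5 h at 37 °C. CCF4 loaded 1 h at RT; 460/530 nm ratio gave %activity and AC50.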

[4] = Stat Signaling Pathway (AID 446; active = well fitted curve in either direction with a large enough effect, not every such curve was filed as active;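 also: ME-180 cervical cancer cells given 40 pM IL-6 alongside compound; SIE-controlled beta-lactamase reporter measured as 460/530 nm FRET emission ratio; % is scaled to controls: 0 for no effect and ±100 for the full control effect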)
Summary of the method: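 ME-180 cells carrying a SIE-driven beta-lactamase reporter are stimulated with 40 pM IL-6 for 5 h at 37C in the presence of compound. The 460/530 nm FRET substrate ratio is read after 2.5 h at RT. Data are normalised to 300 pM IL-6 and to 125 nM JAK inhibitor controls.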

[5] = biological target: Glucocorticoid receptor (Homo sapiens) (UniProt P04150); experiment: GR-GFP Redistribution (AID 450;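 active = compounds whose dose series gives a full or clear partial fitted curve of increased nuclear translocation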; also: potency is read from the fitted curve at half-maximal effect); settings: U2OS GR-GFP nuclear translocation, laser cytometry, 2 h
[6] = biological target: Glucocorticoid receptor (Homo sapiens) (UniProt P04150); experiment: GR-EFC Redistribution (AID 451; calls by dose curve; also: potency is read from the fitted curve at half-maximal effect); settings: CHO-K1 GR-EFC translocation, beta-gal luminescence, 2 h
Summary of the method: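 CHO-K1 cells expressing nuclear EA and GR-ED fragments of b-gal; compounds titrated up to 46 uM final, 2 h at 37 C. GR nuclear translocation read as complemented b-gal luminescence after 1 h RT detection.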

[7] = biological target: Mitogen-activated protein kinase 10 (Mus musculus) (UniProt Q61831); experiment: JNK3 AlphaScreen Assay (AID 530; active = well fitted curve in either direction with a large enough effect, not every such curve was filed as active;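 also: kinase came from lysate of stimulated human HepG2 cells; signal reports phosphorylation of biotinylated GST-cJun 1-79 at Ser73 with 10 µM ATP; % is scaled to controls: 0 for no effect and ±100 for the full control effect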)
Summary of the method: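 qHTS format: compounds tested as titrations against IL-1beta/TNF-alpha-activated HepG2 lysate JNK3 with biotin-GST-cJun substrate and 10 uM ATP at room temperature. Loss of anti-phospho-cJun AlphaScreen signal indicates inhibition.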

[8] = biological target: 3',5'-cyclic-AMP phosphodiesterase 4B (Homo sapiens) (UniProt Q07343); experiment: qHTS Assay for Inhibitors of PDE-IV (AID 607; active = well fitted activation curve with a large enough effect in the main read-out, with a control signal flat, not every such curve was filed as active; also: % of control where 0% means no effect)
Summary of the method: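 HEK293 ACTOne cells with CNG channel (1000/well), endogenous PDE4; membrane potential dye, compounds up to 22.9 uM final. Fluorescence Ex 535/Em 590; RO 20-1724 (100 uM final) as reference.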

[9] = qHTS Assay for Lipid Storage Modulators (AID 1519; calls by dose curve); settings: Drosophila S3 cells, BODIPY lipid droplet/cell ratio, laser cytometry, cells loaded with oleic acid; for activity change, negative = inhibition: at 25.7 µM (top of the series)
Summary of the method: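 Cells seeded at 5,000 per well were treated with compounds over a concentration series and loaded with oleic acid (400 uM, as added). Lipid droplet fluorescence (488 nm excitation, 500-530 nm channel) was read by laser-scanning cytometry and normalized to 20 uM Triacsin C.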

[10] = biological target: ATP-dependent 6-phosphofructokinase (Trypanosoma brucei brucei) (UniProt O15648); experiment: qHTS Assay to Find Inhibitors of T. brucei phosphofructokinase: hit validation (AID 492961); also: % is scaled to controls: 0 for no effect and ±100 for the full control effect
Summary of the method: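 Luminescence from ADP-Glo reports ADP generated as T. brucei PFK (1.25 nM) phosphorylates 0.5 mM fructose-6-phosphate using 0.1 mM ATP. Reactions ran 45 min at room temperature, pH 8.0.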

[11] = biological target: Ubiquitin carboxyl-terminal hydrolase 1 (Homo sapiens) (UniProt O94782); experiment: Inhibitors of USP1/UAF1: Pilot qHTS (AID 504865);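 also: rhodamine fluorescence freed from ubiquitin-rhodamine substrate followed over time; top concentration of the series differs between compounds; % is scaled to controls: 0 for no effect and ±100 for the full control effect; nearly all actives have a fitted effect of over 35% in size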
Summary of the method: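 In 50mM HEPES pH 7.8 containing 0.5mM EDTA, 1mM TCEP, 0.1 mg/ml BSA and 0.01% Tween-20, 1nM USP1/UAF1 is exposed to compound for 15 min, then Ub-Rho (150nM final) is added and fluorescence is read over time.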

[12] = biological target: Luciferin 4-monooxygenase (Photinus pyralis) (UniProt P08659); experiment: Biochemical firefly luciferase enzyme assay for NPC (AID 624030);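 also: purified P. pyralis luciferase at 10 nM with luciferin and ATP substrate; 0% = DMSO and -100% = full luciferase inhibition by PTC124 control; nearly all actives have a fitted effect of over 70% in size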
Summary of the method: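 Purified P. pyralis luciferase at 10 nM in 50 mM Tris Acetate (final), luminescence read within 5 minutes of enzyme addition to compounds. Activity normalised to PTC124 versus DMSO; concentration-response curves classed by r2, magnitude and activity.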

[13] = S16 Schwann cell viability assay (CellTiter-Glo assay) (AID 624031);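 also: cellular ATP luminescence as a viability measure; plate controls were DMSO-treated cells for no effect and cell-free wells for full effect; nearly all actives have a fitted effect of over 70% in size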
Summary of the method: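 Luminescent ATP read-out (CellTiter-Glo) after 24 h compound exposure of native S16 rat Schwann cells at 37 °C. Signals were normalized between cell-free wells and DMSO-treated cells, set as 0% activity.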

[14] = qHTS profiling for inhibitors of Plasmodium falciparum proliferation (AID 504749); also: nearly all actives have a fitted effect of over 60% in size; also: potency is read from the fitted curve at half-maximal effect;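 as to activity, negative = inhibition: 0% = DMSO vehicle and full inhibition = artemisinin control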; settings: P. falciparum in erythrocytes, SYBR Green DNA, 72 h, at 12.8 µM (top of the series)
Summary of the method: (§1)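 Readout was DNA-dye fluorescence from lysed cultures, ex 485/em 535 nm. Parasitized red cells had grown 72 h with compound; data scaled between 0.29 uM artemisinin and DMSO wells and corrected using vehicle-only plates.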

C2A = experiment: as above; settings: P. falciparum in erythrocytes, SYBR Green DNA, 72 h; series mostly up to 12.8 µM
Summary of the method: as §1

CP191 = experiment: as above; settings: P. falciparum in erythrocytes, SYBR Green DNA, 72 h; series mostly up to 12.8 µM
Summary of the method: as §1

CP250 = experiment: as above; settings: P. falciparum in erythrocytes, SYBR Green DNA, 72 h; series mostly up to 12.8 µM
Summary of the method: as §1

FAB9 = experiment: as above; settings: P. falciparum in erythrocytes, SYBR Green DNA, 72 h; series mostly up to 12.8 µM
Summary of the method: as §1

JCK = experiment: as above; settings: P. falciparum in erythrocytes, SYBR Green DNA, 72 h; series mostly up to 12.8 µM
Summary of the method: as §1

SC27B = experiment: as above; settings: P. falciparum in erythrocytes, SYBR Green DNA, 72 h; series mostly up to 12.8 µM
Summary of the method: as §1

[15] = measured here: cell count channel max response
[16] = measured here: lipid channel max response

Ubiquitin carboxyl-terminal hydrolase 1 (Homo sapiens), sequence (O94782 whole entry, looked up): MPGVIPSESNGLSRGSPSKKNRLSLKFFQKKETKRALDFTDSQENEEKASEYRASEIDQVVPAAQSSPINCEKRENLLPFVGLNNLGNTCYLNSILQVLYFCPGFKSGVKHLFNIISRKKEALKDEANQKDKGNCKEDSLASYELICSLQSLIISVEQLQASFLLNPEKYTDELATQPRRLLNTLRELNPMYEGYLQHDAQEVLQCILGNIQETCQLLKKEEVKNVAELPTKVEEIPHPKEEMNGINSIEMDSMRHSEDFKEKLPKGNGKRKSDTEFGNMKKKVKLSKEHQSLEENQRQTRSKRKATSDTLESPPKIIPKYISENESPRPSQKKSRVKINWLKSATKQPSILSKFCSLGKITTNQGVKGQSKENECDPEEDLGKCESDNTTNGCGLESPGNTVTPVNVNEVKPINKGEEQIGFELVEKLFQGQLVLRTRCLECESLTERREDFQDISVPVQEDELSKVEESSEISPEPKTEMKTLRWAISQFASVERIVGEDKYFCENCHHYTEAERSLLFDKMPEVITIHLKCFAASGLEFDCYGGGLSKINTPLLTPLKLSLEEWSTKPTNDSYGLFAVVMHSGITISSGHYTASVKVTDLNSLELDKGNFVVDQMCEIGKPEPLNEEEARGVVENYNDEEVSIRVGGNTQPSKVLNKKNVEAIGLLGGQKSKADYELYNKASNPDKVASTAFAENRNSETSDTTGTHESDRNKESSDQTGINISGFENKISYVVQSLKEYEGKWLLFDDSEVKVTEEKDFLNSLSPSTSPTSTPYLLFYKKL
ATP-dependent 6-phosphofructokinase (Trypanosoma brucei brucei), sequence (O15648 whole entry, looked up): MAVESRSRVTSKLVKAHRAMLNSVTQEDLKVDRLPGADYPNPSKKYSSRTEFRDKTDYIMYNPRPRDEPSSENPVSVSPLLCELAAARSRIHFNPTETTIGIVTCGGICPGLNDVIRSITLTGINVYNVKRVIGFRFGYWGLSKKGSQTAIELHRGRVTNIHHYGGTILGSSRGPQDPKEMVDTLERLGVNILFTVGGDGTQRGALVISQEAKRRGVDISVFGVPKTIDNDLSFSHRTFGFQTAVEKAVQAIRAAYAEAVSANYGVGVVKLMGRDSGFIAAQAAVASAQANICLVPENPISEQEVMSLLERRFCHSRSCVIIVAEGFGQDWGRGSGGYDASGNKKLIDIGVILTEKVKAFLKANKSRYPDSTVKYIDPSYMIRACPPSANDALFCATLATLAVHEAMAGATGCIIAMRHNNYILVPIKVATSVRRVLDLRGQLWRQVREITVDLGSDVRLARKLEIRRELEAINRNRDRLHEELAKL
Cytochrome P450 1A2 (Homo sapiens), sequence (P05177 whole entry, looked up): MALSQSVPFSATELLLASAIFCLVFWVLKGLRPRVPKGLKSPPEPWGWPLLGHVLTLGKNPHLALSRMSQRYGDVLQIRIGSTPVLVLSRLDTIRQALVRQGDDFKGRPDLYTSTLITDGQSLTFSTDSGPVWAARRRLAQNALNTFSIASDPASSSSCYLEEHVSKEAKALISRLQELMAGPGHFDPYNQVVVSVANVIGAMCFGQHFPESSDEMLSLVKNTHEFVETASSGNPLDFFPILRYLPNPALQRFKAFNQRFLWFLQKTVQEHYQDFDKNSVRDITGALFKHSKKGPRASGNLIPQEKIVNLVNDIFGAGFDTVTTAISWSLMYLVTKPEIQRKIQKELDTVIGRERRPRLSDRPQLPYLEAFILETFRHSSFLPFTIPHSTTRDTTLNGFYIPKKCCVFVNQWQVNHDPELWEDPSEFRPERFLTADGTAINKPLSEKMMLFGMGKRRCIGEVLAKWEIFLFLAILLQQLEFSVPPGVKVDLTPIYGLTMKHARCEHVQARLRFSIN
Glucocorticoid receptor (Homo sapiens), sequence (P04150 whole entry, looked up, the tested form may be a part): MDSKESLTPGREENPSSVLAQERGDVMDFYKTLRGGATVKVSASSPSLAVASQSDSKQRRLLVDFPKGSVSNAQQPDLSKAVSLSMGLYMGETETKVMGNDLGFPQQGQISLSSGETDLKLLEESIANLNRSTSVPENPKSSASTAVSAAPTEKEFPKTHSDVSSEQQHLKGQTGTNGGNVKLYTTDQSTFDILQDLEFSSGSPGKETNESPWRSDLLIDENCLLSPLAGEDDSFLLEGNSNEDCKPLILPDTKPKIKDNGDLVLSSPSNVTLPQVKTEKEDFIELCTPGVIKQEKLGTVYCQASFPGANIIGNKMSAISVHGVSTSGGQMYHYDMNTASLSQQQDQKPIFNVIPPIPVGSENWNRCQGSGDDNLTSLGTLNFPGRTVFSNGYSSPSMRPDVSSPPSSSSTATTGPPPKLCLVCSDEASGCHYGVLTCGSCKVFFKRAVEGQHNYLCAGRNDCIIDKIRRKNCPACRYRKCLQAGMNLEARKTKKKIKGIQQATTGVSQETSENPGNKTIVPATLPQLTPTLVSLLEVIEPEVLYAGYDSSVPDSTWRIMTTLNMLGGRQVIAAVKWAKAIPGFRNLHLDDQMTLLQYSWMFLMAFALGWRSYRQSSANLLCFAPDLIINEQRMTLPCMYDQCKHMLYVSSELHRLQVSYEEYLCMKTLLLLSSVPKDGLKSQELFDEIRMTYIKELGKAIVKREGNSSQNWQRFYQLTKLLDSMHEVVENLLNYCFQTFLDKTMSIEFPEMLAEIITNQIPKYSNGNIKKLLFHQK
Luciferin 4-monooxygenase (Photinus pyralis), sequence (P08659 whole entry, looked up): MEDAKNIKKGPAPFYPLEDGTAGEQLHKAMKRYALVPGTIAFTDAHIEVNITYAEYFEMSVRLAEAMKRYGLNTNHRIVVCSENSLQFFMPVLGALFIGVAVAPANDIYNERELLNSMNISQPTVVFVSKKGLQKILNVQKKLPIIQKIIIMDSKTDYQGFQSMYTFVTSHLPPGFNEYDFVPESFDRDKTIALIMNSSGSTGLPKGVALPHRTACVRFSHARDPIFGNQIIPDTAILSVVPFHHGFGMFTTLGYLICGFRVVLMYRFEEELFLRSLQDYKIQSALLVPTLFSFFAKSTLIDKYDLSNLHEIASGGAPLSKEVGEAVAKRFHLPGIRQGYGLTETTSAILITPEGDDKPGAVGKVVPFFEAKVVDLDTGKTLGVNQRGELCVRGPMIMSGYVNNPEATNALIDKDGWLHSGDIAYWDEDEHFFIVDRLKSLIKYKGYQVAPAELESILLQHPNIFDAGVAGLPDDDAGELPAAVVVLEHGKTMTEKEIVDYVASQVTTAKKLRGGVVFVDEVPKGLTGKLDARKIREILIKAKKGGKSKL
3',5'-cyclic-AMP phosphodiesterase 4B (Homo sapiens), sequence (Q07343 whole entry, looked up): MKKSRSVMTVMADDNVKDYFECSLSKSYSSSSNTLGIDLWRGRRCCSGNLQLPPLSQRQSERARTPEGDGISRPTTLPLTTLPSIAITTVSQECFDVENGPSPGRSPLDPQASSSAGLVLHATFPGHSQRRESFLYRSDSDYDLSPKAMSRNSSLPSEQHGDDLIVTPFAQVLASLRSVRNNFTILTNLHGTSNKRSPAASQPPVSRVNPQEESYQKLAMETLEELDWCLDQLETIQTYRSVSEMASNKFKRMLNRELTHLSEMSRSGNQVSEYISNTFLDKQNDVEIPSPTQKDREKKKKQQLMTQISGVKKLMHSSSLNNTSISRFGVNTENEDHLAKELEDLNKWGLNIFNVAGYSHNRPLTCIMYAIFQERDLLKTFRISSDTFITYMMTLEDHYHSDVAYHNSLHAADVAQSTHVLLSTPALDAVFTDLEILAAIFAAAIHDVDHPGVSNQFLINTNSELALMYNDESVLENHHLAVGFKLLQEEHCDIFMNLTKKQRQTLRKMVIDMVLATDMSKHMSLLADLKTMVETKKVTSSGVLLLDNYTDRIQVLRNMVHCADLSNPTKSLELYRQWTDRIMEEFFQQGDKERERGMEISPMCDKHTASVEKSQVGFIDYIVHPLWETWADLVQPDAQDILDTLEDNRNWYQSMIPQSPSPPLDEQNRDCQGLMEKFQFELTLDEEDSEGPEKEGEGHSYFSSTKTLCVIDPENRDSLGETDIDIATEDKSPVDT

C[C@H](N[C@@H](C)COc1ccccc1)[C@H](O)c1ccc(O)cc1
-3.47%: max response [9, 16]
active: Potency [2] 5.01 µM
-4.01%: max response [9, 15]
inactive: outcome [1] | activity change, negative = inhibition [3] -9.06% | outcome [4] | Potency [5] > 20.6 µM | Potency [6] > 20.6 µM | Potency [7] | outcome [8] | activity change, negative = inhibition [9] 0.23% | outcome [10] | Potency [11] | Potency [12] | outcome [13] | activity, negative = inhibition ([14]; parasite line A) 2.67% | activity, negative = inhibition ([14]; parasite line B) 10.2% | Potency (C2A) | Potency (CP191) | Potency (CP250) | Potency (FAB9) | Potency (JCK) | Potency (SC27B)

CC(C)(C)NC[C@H](O)COc1cccc2c1CCC(=O)N2
inactive: outcome [1] | Potency [2] | activity change, negative = inhibition [3] -6.75% | outcome [4] | Potency [5] > 20.6 µM | Potency [6] > 20.6 µM | Potency [7] | outcome [8] | activity change, negative = inhibition [9] -0.554% | outcome [10] | Potency [11] | Potency [12] | outcome [13] | activity, negative = inhibition ([14]; parasite line A) 7.75% | activity, negative = inhibition ([14]; parasite line B) -1.3% | Potency (C2A) | Potency (CP191) | Potency (CP250) | Potency (FAB9) | Potency (SC27B)
-1.05%: max response [9, 16]
-2.13%: max response [9, 15]
active: Potency (JCK) 8.91 µM

Nc1c2ccccc2nc2c(O)cccc12
-4.58%: max response [9, 15]
-4.09%: max response [9, 16]
inactive: outcome [1] | activity change, negative = inhibition [3] -1.27% | outcome [4] | Potency [5] > 20.6 µM | Potency [6] > 20.6 µM | Potency [7] | outcome [8] | activity change, negative = inhibition [9] -0.346% | Potency [11]
active: Potency [2] 6.31 µM

NS(=O)(=O)c1cc2c(cc1Cl)N[C@@H](CC1CCCC1)NS2(=O)=O
1.17%: max response [9, 15]
1.04%: max response [9, 16]
inactive: outcome [1] | Potency [2] | activity change, negative = inhibition [3] -6.75% | outcome [4] | Potency [5] > 20.6 µM | Potency [6] > 20.6 µM | Potency [7] | outcome [8] | activity change, negative = inhibition [9] -0.977% | outcome [10] | Potency [11] | Potency [12] | outcome [13] | activity, negative = inhibition ([14]; parasite line A) -0.239% | activity, negative = inhibition ([14]; parasite line B) 5.35% | Potency (C2A) | Potency (CP191) | Potency (CP250) | Potency (FAB9) | Potency (JCK) | Potency (SC27B)

C=CCN1C(=CCO)[C@H]2C[C@H]3[C@@H]1CC[C@@]31c3ccccc3N3C=C4[C@@H]5N(/C=C/2[C@H]31)c1ccccc1[C@]51CC[C@H]2[C@H]1C[C@@H]4/C(=C/CO)N2CC=C
inactive: outcome [1] | Potency [2] | activity change, negative = inhibition [3] -23.2% | outcome [4] | Potency [5] > 20.6 µM | Potency [6] > 20.6 µM | Potency [7] | outcome [8] | activity change, negative = inhibition [9] 0.271% | outcome [10] | Potency [12] | outcome [13] | activity, negative = inhibition ([14]; parasite line A) 1.83% | activity, negative = inhibition ([14]; parasite line B) 0.223% | Potency (C2A) | Potency (CP191) | Potency (CP250) | Potency (FAB9) | Potency (JCK) | Potency (SC27B)
-15.8%: max response [9, 16]
-16.1%: max response [9, 15]
